Assay outcomes: PubChem, National Center for Advancing Translational Sciences (NCATS)
The list is not random: actives were taken first. Their share in the collection is about 3.2%.
Tau fluor cs = Counterscreen qHTS for Inhibitors of Tau Fibril Formation, Fluorescence Polarization; tau K18 P301L Alexa594 fluorescence, heparin fibrillization; Potency, µM (doses to about 57.7 µM), for inactives: at the highest dose activity change, negative = decrease; 0.93% of 280,000 active; also: potency is read from the fitted curve at half-maximal effect; % is scaled to controls: 0 for no effect and ±100 for the full control effect; nearly all actives have a fitted effect of over 55% in size
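Human K18 P301L tau (15 uM unlabeled plus 0.24 uM Alexa 594-labeled, final) in 100 mM sodium acetate pH 7 was mixed with compound and 20 uM heparin and incubated 6 hr at 37 C.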
KDM4E inh = qHTS Assay for Inhibitors of Human Jumonji Domain Containing 2E (JMJD2E) | Lysine-specific demethylase 4E (Homo sapiens), B2RXH2 | JMJD2E catalytic domain, FDH-coupled NADH fluorescence (FDH is formaldehyde dehydrogenase) | Potency, µM (series often up to 57.1 µM), for inactives: at the highest dose activity change, negative = inhibition, usual class: inhibitors | 1.6% of 230,000 active | AID 2147, 2009; active = well fitted inhibition curve with a large enough effect, not every such curve was filed as active; inconclusive = small, poorly fitted or top-dose-only effect, or another doubt; inactive = no such curve, though single readings can be large or run the other way;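 also: potency is read from the fitted curve at half-maximal effect; 0% = wells with enzyme and -100% = buffer wells without enzyme; nearly all actives have a fitted effect of over 50% in size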
LMNA splice mod = qHTS Assay for Modulators of Lamin A Splicing. 0.01% of 200,000 active. Potency, µM (doses to about 46.1 µM), for inactives: top-dose ratio change, negative = inhibition, actives largely listed as inhibitors. HeLa LMNA splicing GFP/RFP minigene ratio, 48 h; active = well fitted inhibition curve with a large enough effect in the signal ratio, with a control signal flat, not every such curve was filed as active; inconclusive = small, poorly fitted or top-dose-only effect, or effect the other way, or a change in a side signal; the % refers to the signal ratio; also: potency is read from the fitted curve at half-maximal effect; % is scaled to controls: 0 for no effect and ±100 for the full control effect
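S3 HeLa cells stably expressing lamin A-EGFP splicing minigene plus DsRed2, 600 cells/well, 48 h compound exposure at 37C. Laser-scanning cytometry; analysed as GFP (500-530 nm)/RFP (575-640 nm) total intensity ratio; 0.5% DMSO vehicle.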
Tau FP inhib = qHTS for Inhibitors of Tau Fibril Formation, Fluorescence Polarization; 0.39% of 280,000 active; Potency, µM (highest dose often 57.7 µM), for the others: at the highest dose activity, negative = inhibition, most hits filed as inhibitors; K18 P301L tau heparin fibrillization, Alexa594 FP, 6 h; Microtubule-associated protein tau (Homo sapiens), P10636; also: potency is read from the fitted curve at half-maximal effect; % is scaled to controls: 0 for no effect and ±100 for the full control effect; nearly all actives have a fitted effect of over 55% in size
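K18 P301L tau (15 uM unlabeled/0.24 uM Alexa 594-labeled, final) + compound + heparin 20 uM final; 100 mM NaOAc pH 7; 6 hr 37 C; ThT 30 uM final added, 1 hr RT; FP ex 555/em 632 nm.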
CBFb RUNX1 block = qHTS Assay for Compounds Blocking the Interaction Between CBF-beta and RUNX1 for the Treatment of Acute Myeloid Leukemia | Runt-related transcription factor 1 (Homo sapiens) + Core-binding factor subunit beta … | AlphaScreen CBFb-His/RUNX1-biotin binding, biochemical | Potency, µM (series often up to 59.8 µM), for the others: at the highest dose activity, negative = inhibition, hits mostly inhibitors | 230,000 tested, under 10 active; also: % of control where 0% means no effect
Target sequence (Q01196 whole entry, looked up): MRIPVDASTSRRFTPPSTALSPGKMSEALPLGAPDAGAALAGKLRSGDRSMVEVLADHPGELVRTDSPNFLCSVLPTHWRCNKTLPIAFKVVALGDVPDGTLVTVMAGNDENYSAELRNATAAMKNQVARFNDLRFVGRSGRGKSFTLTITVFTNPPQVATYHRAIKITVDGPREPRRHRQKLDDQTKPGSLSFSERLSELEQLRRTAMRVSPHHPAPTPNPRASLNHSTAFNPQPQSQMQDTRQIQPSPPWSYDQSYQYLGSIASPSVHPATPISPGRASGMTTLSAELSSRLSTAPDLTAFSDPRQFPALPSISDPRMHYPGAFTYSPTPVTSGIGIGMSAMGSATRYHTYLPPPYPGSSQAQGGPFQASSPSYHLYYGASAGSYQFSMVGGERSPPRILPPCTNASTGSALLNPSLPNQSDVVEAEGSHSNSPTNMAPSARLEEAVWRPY
Target sequence (Q13951 whole entry, looked up): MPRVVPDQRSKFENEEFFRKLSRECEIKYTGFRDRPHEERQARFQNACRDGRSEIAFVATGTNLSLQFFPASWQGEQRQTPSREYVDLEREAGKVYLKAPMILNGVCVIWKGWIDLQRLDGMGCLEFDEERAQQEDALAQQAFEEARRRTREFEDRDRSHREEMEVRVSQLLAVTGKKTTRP
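Read-out: AlphaScreen. Format: His-CBF-beta with biotinylated RUNX1 (30 nM each) preincubated 20 min, compound 15 min, Ni-chelate plus streptavidin beads 90 min; room temperature throughout.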
Tau ThT inhib = qHTS for Inhibitors of Tau Fibril Formation, Thioflavin T Binding | Microtubule-associated protein tau (Homo sapiens), P10636 | recombinant tau K18 P301L (four-repeat tau fragment), heparin-induced fibrillization, ThT fluorescence | Potency, µM (series often up to 57.4 µM), for inactives: at the highest dose activity, negative = inhibition, actives largely listed as inhibitors | 2.1% of 270,000 active | AID 1460, 2008; also: potency is read from the fitted curve at half-maximal effect; % is scaled to controls: 0 for no effect and ±100 for the full control effect; nearly all actives have a fitted effect of over 55% in size
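Heparin-induced (20 uM) aggregation of recombinant human K18 P301L tau, 15 uM unlabeled with 0.24 uM labeled, pH 7 acetate buffer, 6 hr at 37 C with compound. Fibrils quantified by 30 uM ThT fluorescence after 1 hr ambient incubation.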
Numbers without * were called inactive; ? = inconclusive; . = not tested or not shown; [ ] = another dose, or the depositor's remark. Unless noted, calls follow the shape of the dose curve; as a rule, active = well fitted curve in the direction sought with a large enough effect; inconclusive = small, poorly fitted or top-dose-only effect, or another doubt; inactive = no such curve, though single readings can be large; an effect the other way counts as inactive or inconclusive.

SMILES | Tau fluor cs | KDM4E inh | LMNA splice mod | Tau FP inhib | CBFb RUNX1 block | Tau ThT inhib
CCOC(=O)c1sc(NC(=O)Nc2ccccc2Cl)cc1C | 8.9µM*[quencher] | 27% | ? | ? | 5% | -8%
CCN(Cc1ccncc1)Cc1c(O)ccc2cc(Br)ccc12 | ? | 7.1µM* | ? | 0% | -20% | ?
CCOc1ccccc1NC(=O)Cn1c(=O)n(CCC(C)C)c(=O)c2cccnc21 | -13% | . | . | -14% | . | -3%
C=C1C(=O)O[C@@H]2C[C@@H](C)[C@@H]3C=CC(=O)[C@@]3(C)[C@@H](OC(C)=O)[C@H]12 | -20% | 1% | . | ? | 4% | 4µM*
Cc1ncc(/C=C2\C(=O)Nc3ccccc32)[nH]1 | -12% | -9% | . | 1% | 1% | 16µM*
O=C(Nc1ccccc1)/C(=C/c1ccccc1)c1ccccc1 | ? | 28µM* | ? | 20µM* | 29% | -21%
CC(/C=N/N1CCN(c2ccc(C)cc2)CC1)=C\c1ccccc1 | -8% | -1% | -6% | ? | 1% | ?
O=C(Nc1ccc(C2=NCCN2)cc1)c1ccc(C(=O)Nc2ccc(C3=NCCN3)cc2)c([N+](=O)[O-])c1 | ? | -7% | . | -5% | -5% | 4.5µM*
O=C(c1cnc(N2CCOCC2)c2ccccc12)N1CCN(c2ccccc2F)CC1 | -6% | . | ? | -11% | . | -6%
CCS(=O)(=O)c1nn2c(N)c(/C=C3/C=CC(=O)C(OC)=C3)c(=O)nc2s1 | -24% | -10% | -17% | -2% | -10% | ?
COC1=C/C(=C/c2c(N)n3nc(-c4ccc(C)cc4)sc3nc2=O)C=CC1=O | ? | 7% | . | 1% | 8% | 10µM*
Cc1ccc(C)c(CNC(=O)c2cnc3sc(N4CCCC4)nn3c2=O)c1 | -10% | . | . | -5% | . | -2%
COc1cc(O)c2c(c1)C(=O)c1cc(C)cc(O)c1C2=O | -17% | ? | -16% | -4% | . | ?
CC(=O)c1cccc(NC(=O)Nc2sc3nc4n(c(=O)c3c2C)CCC(C)CC4)c1 (centres undefined) | 11µM*[quencher] | . | . | ? | . | ?
COc1cccc(Cn2c(=O)n(-c3ccccc3C)c(=O)c3c2c2cc(C)ccc2n3C)c1 | 7% | . | . | -1% | . | 9%
Cc1oc2ccc(O)cc2c1C(=O)c1ccc([N+](=O)[O-])cc1 | -25% | 9% | ? | 13% | -10% | -13%
Cc1cc(/C=C(/C#N)C(=O)Nc2ccccc2)c(C)n1-c1cccnc1 | 6% | 4% | -5% | 3% | -2% | -3%
Cc1ccsc1/C=N/NC(=O)CO | 8% | 3% | 23%[46 µM] | 0% | 3% | 7%
Cc1cc2c3c(c1)C(C)(c1ccccc1)CC(C)(C)N3C(=O)C21C(C#N)=C(N)OC2=C1C(=O)CC(C)(C)C2 (centres undefined) | -12% | -9% | ? | 13% | -1% | -19%
Cc1ccc(OCC(=O)Nc2nc(-c3ccc(Br)cc3)ns2)cc1 | -17% | . | -28%[46 µM] | -17% | . | -5%
Cc1nn2c(=O)cc(COC(=O)c3cccc(NC(=O)c4ccc(C(C)(C)C)cc4)c3)nc2s1 | -16% | . | ? | 1% | . | -12%
CCCCCCCCCCCCCCCC(=O)OCC(O)C1OC(=O)C(O)=C1O (centres undefined) | -13% | . | . | -16% | -22% | ?
N=C(N)S/C=C\C(=O)O | -19% | -11% | . | ? | 10% | 28µM*
CCC1c2ccc(C)n2CCN1C(=O)Nc1cc(Cl)ccc1OC (centres undefined) | -28% | 0% | -7% | ? | -1% | 22µM*
Cc1ccc(C)c(NC(=O)c2cc(-c3cccnc3)nc3ccccc23)c1 | -7% | 5% | ? | -3% | -4% | -9%
